A short description of test [1]: qHTS assay to identify small molecule antagonists of the thyroid receptor (TR) signaling pathway (AID 743065). Further: nearly all actives have a fitted effect of over 55% in size. Further: potency means the concentration at half of the fitted maximal effect. In outline: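 Antagonism measured as loss of luciferase signal in GH3 cells stably carrying a TRE-luciferase reporter, co-treated with compound and T3 (1 nM final) for 23.5 h at 37 C. Viability was read in the same well by CellTiter-Fluor.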
Test [2] has as its system thyroid hormone receptor (rat, GH3 cells). As to the kind of experiment: qHTS assay to identify small molecule agonists of the thyroid receptor (TR) signaling pathway (AID 743066; calls by dose curve; further: potency means the concentration at half of the fitted maximal effect). For orientation: qHTS replaces the single test concentration by a dilution series.
The target of test [3] is Estrogen receptor (Homo sapiens) (UniProt P03372). Put plainly: qHTS assay to identify small molecule antagonists of the estrogen receptor alpha (ER-alpha) signaling pathway (AID 743069; active means well fitted curve in the direction sought with a large enough effect in the signal ratio in the repeat runs, not every such curve was filed as active; the % refers to the signal ratio). In a few lines:
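Antagonist mode: compounds in DMSO were co-added with 17beta-estradiol to ER-alpha-bla HEK293 cells (2% charcoal-stripped serum) and left 18 h at 37C. Reporter inhibition was measured as FRET fluorescence after 2 h LiveBLAzer substrate at room temperature.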

Test [4] can be described thus: qHTS assay to identify small molecule antagonists of the estrogen receptor alpha (ER-alpha) signaling pathway - cell viability counter screen (AID 743074; calls by dose curve;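 further: HEK293 cells carrying ER-alpha-UAS-bla reporter stimulated with 17beta-estradiol; nearly all actives have a fitted effect of over 45% in size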).
For test [5], the target named is Estrogen receptor (Homo sapiens) (UniProt P03372). Put plainly: qHTS assay to identify small molecule agonists of the estrogen receptor alpha (ER-alpha) signaling pathway (AID 743075; calls by dose curve;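 further: HEK293 GripTite cells with ER-alpha and UAS-driven beta-lactamase reporter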; further: potency means the concentration at half of the fitted maximal effect).
Chain of Estrogen receptor (Homo sapiens) (P03372 whole entry, looked up): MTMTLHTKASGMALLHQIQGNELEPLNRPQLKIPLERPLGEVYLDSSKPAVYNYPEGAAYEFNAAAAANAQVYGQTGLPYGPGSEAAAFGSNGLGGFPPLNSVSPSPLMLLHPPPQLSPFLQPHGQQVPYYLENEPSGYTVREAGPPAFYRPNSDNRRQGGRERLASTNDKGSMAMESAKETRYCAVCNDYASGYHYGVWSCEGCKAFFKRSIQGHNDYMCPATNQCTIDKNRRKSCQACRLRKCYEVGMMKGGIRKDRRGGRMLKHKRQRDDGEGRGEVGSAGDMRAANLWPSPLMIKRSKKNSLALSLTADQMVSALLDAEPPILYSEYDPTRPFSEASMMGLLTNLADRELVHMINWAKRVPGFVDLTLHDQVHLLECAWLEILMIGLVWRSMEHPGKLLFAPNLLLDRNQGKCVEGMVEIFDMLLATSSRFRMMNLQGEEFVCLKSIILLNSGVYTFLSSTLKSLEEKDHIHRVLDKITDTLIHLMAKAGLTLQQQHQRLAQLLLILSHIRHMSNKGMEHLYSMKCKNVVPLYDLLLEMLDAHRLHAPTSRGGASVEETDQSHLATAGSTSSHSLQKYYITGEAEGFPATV
For test [6] the target is unchanged. Put plainly: qHTS assay to identify small molecule agonists of the estrogen receptor alpha (ER-alpha) signaling pathway using the BG1 cell line (AID 743079). Further: nearly all actives have a fitted effect of over 20% in size. Further: potency means the concentration at half of the fitted maximal effect.
The nature of test [7]: qHTS assay to identify small molecule antagonists of the estrogen receptor alpha (ER-alpha) signaling pathway using the BG1 cell line (AID 743080; calls by dose curve;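 further: BG1 cells stimulated with 17beta-estradiol alongside compound; nearly all actives have a fitted effect of over 25% in size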; further: potency means the concentration at half of the fitted maximal effect). In a few lines: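 BG1Luc4E2, endogenous ER-alpha, 4xERE-luc; 5 d charcoal-stripped FBS, phenol red free; 24 h plating; cpd + 17beta-estradiol 21.5 h, 37 C/5% CO2; CellTiter-Fluor viability 30 min, then ONE-Glo luciferase 30 min RT.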

Test [8] can be described thus: qHTS assay to identify small molecule antagonists of the estrogen receptor alpha (ER-alpha) signaling pathway using the BG1 cell line - cell viability counter screen (AID 743081).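 Further: compound given together with 17beta-estradiol as the ER stimulus; series mostly up to about 70 µM; nearly all actives have a fitted effect of over 45% in size.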
Another test has as its target Aromatase (Homo sapiens) (UniProt P11511). As to the kind of experiment: qHTS assay to identify aromatase inhibitors (AID 743083). Further: series mostly up to about 70 µM; nearly all actives have a fitted effect of over 55% in size.

The record followed here is PubChem BioAssay (Tox21).

“And” between values parts separate entries of the source, which are not always exact repeats. Identical values can stand only once. Inconclusive results are not listed. Some structures have more than one record in an assay (separate samples or runs), and their calls can disagree. The source made the active and inactive calls. Unless noted, the call rests on the fitted dose curve; in most records, active means well fitted curve in the direction sought with a large enough effect in the repeat runs; inconclusive means weak or mixed curves; inactive means no such curve, though single readings can be large; an effect the other way counts as inactive or inconclusive.

Chain of Aromatase (Homo sapiens) (P11511 whole entry, looked up): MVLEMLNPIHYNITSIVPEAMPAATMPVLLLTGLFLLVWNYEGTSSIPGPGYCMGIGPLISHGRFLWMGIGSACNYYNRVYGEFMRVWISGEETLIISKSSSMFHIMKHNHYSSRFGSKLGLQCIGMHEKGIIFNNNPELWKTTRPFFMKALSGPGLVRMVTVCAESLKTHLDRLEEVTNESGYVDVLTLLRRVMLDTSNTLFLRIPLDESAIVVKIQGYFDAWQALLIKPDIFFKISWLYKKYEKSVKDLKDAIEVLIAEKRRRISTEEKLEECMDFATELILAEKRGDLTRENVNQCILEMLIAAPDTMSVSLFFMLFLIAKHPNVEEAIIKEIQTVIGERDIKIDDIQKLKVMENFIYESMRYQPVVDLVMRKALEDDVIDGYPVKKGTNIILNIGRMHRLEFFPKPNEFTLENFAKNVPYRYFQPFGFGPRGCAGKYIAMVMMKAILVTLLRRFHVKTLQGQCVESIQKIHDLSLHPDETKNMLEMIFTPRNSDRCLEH

For the compound `O=C(O)CC(C(=O)O)C(CC(=O)O)C(=O)O` (configuration not stated), the Potency result in test [1], in test [2], in [3], in test [5], in test [6] and in test [7] was “inactive” each time. The Potency entry (in test [8]; with Aromatase (Homo sapiens)) was “inactive” throughout. Besides, the result in test [4] was inactive.
For the compound `C=C(C)C(=O)OCCOCCOCCOC(=O)C(=C)C`, the Potency entry (in test [1]; in [2]; in test [8]; with Aromatase (Homo sapiens)) was “inactive” throughout. Further, the outcome in test [4] was inactive.
`CC(=O)OCC(=O)[C@@]12N=C(C)O[C@@H]1C[C@H]1[C@@H]3CCC4=CC(=O)C=C[C@]4(C)[C@H]3[C@@H](O)C[C@@]12C`: the Potency entry (in test [1]; in test [2]; in test [5]; in [8]; with Aromatase (Homo sapiens)) was “inactive” in each case. Also, in test [4], the outcome was inactive. In addition, the Potency in [6] was 16.8 µM (active).
In the case of `CN(C)CCOCCN(C)C`, the Potency entry (in test [1]; in test [2]; in [8]; with Aromatase (Homo sapiens)) was “inactive” each time. Moreover, the outcome in test [4] was inactive.
Take `O=S1(=O)CC=CC1`: the Potency entry in [1], in [2], in [3], in test [5], in test [6] and in test [7] was “inactive” each time. The Potency entry (in [8]; with Aromatase (Homo sapiens)) was “inactive” each time. For the same compound, the outcome in [4] was inactive.
Turning to `CC1CCC2CC1C2(C)C` (configuration not stated), the Potency entry (in [1]; in test [2]; in [8]; with Aromatase (Homo sapiens)) was “inactive” in each case. The compound was classed as inactive in test [4].
In the case of `CCC(O)OC(O)CC` (configuration not stated), the Potency entry in test [1], in test [2], in [3], in test [5], in test [6] and in test [7] was “inactive” each time. Besides, the Potency entry (in test [8]; in the test with Aromatase (Homo sapiens)) was “inactive” each time. Also, the call in [4] was inactive.
With `CCC(O)OCCCOC` (configuration not stated), the Potency entry (in test [1]; in test [2]; in test [8]; in the test with Aromatase (Homo sapiens)) was “inactive” in each case. Moreover, the outcome in test [4] was inactive.
As to `COc1ccc2cc([C@H](C)C(=O)O)ccc2c1`, the Potency entry in test [1], in [2] and in test [8] was “inactive” each time. Also, the compound was called inactive in test [4].
For the compound `O=c1[nH]nnc2ccccc12`, the Potency entry (in test [1]; in test [2]; in test [8]; with Aromatase (Homo sapiens)) was “inactive” in each case. The call in test [4] was inactive.
As to `C[C@H]1C[C@@H]2[C@H]([C@@H](O)C[C@@]3(C)[C@H]2CC[C@]3(O)C(=O)CO)[C@@]2(C)C=CC(=O)C=C12`, the Potency entry (in test [1]; in [2]; in [8]; with Aromatase (Homo sapiens)) was “inactive” in each case. In test [4], the outcome was inactive.
`C[Si](O[Si](C)(C)C)O[Si](C)(C)C`: the Potency entry (in [1]; in test [2]; in test [8]; with Aromatase (Homo sapiens)) was “inactive” in each case. In [4], the call was inactive.
`O=C(O)c1cc(=O)c2c(OCC(O)COc3cccc4oc(C(=O)O)cc(=O)c34)cccc2o1`: the Potency entry (in test [3]; in test [5]; in test [6]; in [7]; in test [8]; with Aromatase (Homo sapiens)) was “inactive” throughout. The call in test [4] was inactive.
As to `O=C(CC(C(=O)OC1CCCCC1)S(=O)(=O)O)OC1CCCCC1` (configuration not stated), the Potency entry (in test [1]; in [2]; in test [8]; in the test with Aromatase (Homo sapiens)) was “inactive” each time. Further, the call in [4] was inactive.
For `OCCOCCN1CCN(C2=Nc3ccccc3Sc3ccccc32)CC1`, the Potency result in test [2] and in test [8] was “inactive” each time. The compound was called inactive in [4].
Regarding `CCCCCC1=CCCC1=O`, the Potency result in test [1], in test [2], in test [3], in test [5], in test [6] and in [7] was “inactive” in each case. Also, the Potency result (in test [8]; with Aromatase (Homo sapiens)) was “inactive” in each case. Moreover, the result in test [4] was inactive.
Regarding `CCCSc1ccc2nc(NC(=O)OC)[nH]c2c1`, the call in [4] was inactive. For the same compound, the Potency entry (in test [8]; with Aromatase (Homo sapiens)) was “inactive” in each case.
As for `c1ccc2scnc2c1`, the Potency entry in [1], in test [2], in test [3], in test [5], in test [6] and in test [7] was “inactive” each time. In addition, the Potency entry (in [8]; with Aromatase (Homo sapiens)) was “inactive” each time. The call in test [4] was inactive.
With `Nc1ccccc1[N+](=O)[O-]`, the Potency entry (in test [1]; in [2]; in test [8]; with Aromatase (Homo sapiens)) was “inactive” throughout. The compound was called inactive in [4].
In the case of `C#C[C@]1(O)CC[C@H]2[C@@H]3CCC4=CC(=O)CC[C@@H]4[C@H]3CC[C@@]21C`, the outcome in test [4] was inactive. Also, the Potency result (in [7]; in test [8]; in the test with Aromatase (Homo sapiens)) was “inactive” in each case.
In the case of `NNc1nncc2ccccc12`, the outcome in [4] was inactive. In addition, the Potency result (in test [8]; in the test with Aromatase (Homo sapiens)) was “inactive” throughout.
Turning to `CCCCCCCC(=O)OC`, the Potency entry in test [1], in test [2], in [3], in test [5], in test [6] and in [7] was “inactive” in each case. Further, the Potency entry (in [8]; with Aromatase (Homo sapiens)) was “inactive” in each case. In addition, in test [4], the compound was called inactive.
With `O=C(O)c1ccc2c(c1)C(=O)OC2=O`, the Potency result in test [1], in [2], in test [3], in test [5], in [6] and in test [7] was “inactive” throughout. For the same compound, the Potency result (in test [8]; with Aromatase (Homo sapiens)) was “inactive” each time.
Regarding `C=C(C)C(=O)Nc1ccc(Cl)c(Cl)c1`, the Potency was 49.1 µM (active) and 54.3 µM (active) in test [1]; 69.3 µM (active) and 68.3 µM (active) in [7]. Also, the Potency result (in test [2]; in test [3]; in test [5]; in [6]; in test [8]; with Aromatase (Homo sapiens)) was “inactive” in each case. Further, in [4], the compound was classed as inactive.
For `COc1ccc(NC(C)=O)cc1N`, the Potency result (in test [1]; in [2]; in [3]; in test [7]; in test [8]; in the test with Aromatase (Homo sapiens)) was “inactive” each time. In addition, the compound was called inactive in test [4]. Further, the Potency in [5] was 54.7 µM [activator] (active) and inactive; in [6] it was 54.3 µM (active) and inactive.
For `COc1ccc(Nc2ccccc2)c(C)c1`, the Potency result in [1], in test [2], in [3], in test [5], in test [6] and in [7] was “inactive” each time. The Potency entry (in test [8]; in the test with Aromatase (Homo sapiens)) was “inactive” in each case. Moreover, the call in [4] was inactive.
In the case of `O=C1CCC(N2C(=O)c3ccccc3C2=O)C(=O)N1` (configuration not stated), the Potency entry (in [1]; in test [2]; in test [8]; with Aromatase (Homo sapiens)) was “inactive” each time. Moreover, the result in test [4] was inactive.
Regarding `Cc1cc(C)c(C)cc1C`, the Potency result in [1], in test [2], in test [3], in test [5], in [6] and in test [7] was “inactive” throughout. The Potency result (in test [8]; with Aromatase (Homo sapiens)) was “inactive” each time. Also, in test [4], the result was inactive.
`CC1=CC(=O)NS(=O)(=O)O1`: the Potency entry (in test [1]; in test [2]; in [8]; in the test with Aromatase (Homo sapiens)) was “inactive” each time. Moreover, the outcome in test [4] was inactive.
`c1ccc2c(c1)ccc1ccccc12`: the Potency entry in test [2], in test [3], in [5], in [6], in test [7] and in test [8] was “inactive” throughout. The Potency entry in the test with Aromatase (Homo sapiens) was “inactive”. Besides, in test [4], the result was inactive.
For the compound `O=c1[nH]c(=O)n([C@H]2C[C@H](O)[C@@H](CO)O2)cc1Br`, the Potency entry (in test [1]; in test [2]; in test [3]; in test [5]; in test [8]; with Aromatase (Homo sapiens)) was “inactive” throughout. In test [4], the compound was classed as inactive.
As to `Cc1occc(=O)c1O`, the Potency result (in test [1]; in [8]; in the test with Aromatase (Homo sapiens)) was “inactive” in each case. Also, in [2], the Potency entry is “inactive and 50.9 µM (active)”. For the same compound, the result in test [4] was inactive.
Turning to `O=S(=O)(O)c1ccc2ccccc2c1`, the Potency result in test [1], in [2], in test [3], in test [5], in test [6] and in [7] was “inactive” each time. For the same compound, the Potency entry (in test [8]; in the test with Aromatase (Homo sapiens)) was “inactive” in each case. In test [4], the compound was called inactive.
As for `Cc1ccc2oc(=O)ccc2c1`, the Potency result in test [1], in test [2], in [3], in [5], in test [6] and in test [7] was “inactive” each time. Moreover, the Potency result (in test [8]; in the test with Aromatase (Homo sapiens)) was “inactive” each time. Moreover, in test [4], the outcome was inactive.
For `CC(O)COCC(C)O` (configuration not stated), the Potency result in [1], in [2], in test [3], in test [5], in test [6] and in test [7] was “inactive” in each case. The Potency entry (in test [8]; with Aromatase (Homo sapiens)) was “inactive” throughout.
Regarding `Oc1cccc2ccccc12`, the Potency result in [1], in test [2] and in [8] was “inactive” each time. The call in test [4] was inactive.
As for `CC(=O)Nc1cccc(O)c1`, the Potency entry in test [1], in [2], in [3], in test [5], in [6] and in test [7] was “inactive” throughout. Besides, the Potency entry (in [8]; with Aromatase (Homo sapiens)) was “inactive” each time. The result in test [4] was inactive.
In the case of `O=C(O)CCCCCCCCCCC(=O)O`, the Potency entry in [1], in [2], in test [3], in test [5], in [7] and in test [8] was “inactive” each time. Moreover, the Potency result with Aromatase (Homo sapiens) was “inactive”. Further, the result in test [4] was inactive. Further, the Potency result in [6] is “inactive and 61.1 µM (active)”.
